In the supplement of paper PMC10338343:
± gives the standard deviation. The full ranking holds about 3,000 sequences; the median of “pre-steady-state target cleavage rate” is about 0.0079, and the highest 2% start at about 0.2. Shown is part of a subset that was picked to be rich in the highest values.

Each sequence was assayed on MILI (PIWIL2) piRISC loaded with piRNA #2 (26 nt) (assay: pre-steady-state target cleavage rate (min^-1); MIWI and MILI are mouse PIWI proteins and EfPiwi is from a freshwater sponge; tags in brackets are library labels; higher = faster piRNA-guided slicing of the target). Details: guide: piRNA #2 5'p-UUAGGUAACCCAGUAGAUCCAGAGGA; auxiliary factor: 500 nM mouse GTSF1.
Protocol: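 Cleave-'n-Seq: a library of target RNAs (target site embedded in constant flanks, ACAGCATTCCGCGTTAGTGATATCCG... 5' flank; DNA-blocked outside the site) at 0.1 nM was incubated with 1 nM active mouse MILI or MIWI piRISC (synthetic 5'-monophosphorylated piRNA guide) with or without 500 nM mouse GTSF1 at 33 °C for 1 min to 16 h. Uncleaved targets were sequenced and normalised to non-target controls, and the pooled three trials were fitted to a burst-and-steady-state model to give the pre-steady-state cleavage rate (min^-1; k3 is constrained to at most 1e-4). Sequence is the target site only; target names encode pairing extent (gX:gY) and contiguous / 1-mismatch / 2-mismatch / bulge geometry. Fits with R² ≤ 0 are excluded.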

Row | Sequence | pre-steady-state target cleavage rate
1 | CUUAAGGAGAGGAUCUACUGGGUUACCUAA [g2:g20:cont:t1A] | 0.0156 ± 0.0072
2 | CUUAUCCUCUGGAUCUACUGGGUUUCGUAA | 0.171 ± 0.071
3 | CUUAUCCUCUGGUUCUACUGGGUUACCAAA | 0.453 ± 0.15
4 | CUUAUCCUCUGGUUCUACUGGGUUAGCUAA | 0.235 ± 0.069
5 | CUUAAGCUCUGGAUCUAGUGGGUUUCCUAA | 0.0199 ± 0.0071
6 | CUUAUCCUCUGGAUGUAGUGGGUUACCUAA | 0.0679 ± 0.01
7 | CUUAAGCUCUCGGAUCUACUGGGUUACCUAA | 0.064 ± 0.015
8 | CUUAAGGUCUGGAUCUACAGGGUUACCAAA | 0.106 ± 0.017
9 | CUUAAGGAGACCUACUACUGUGGUUACCUAA | < 0.0001
10 | CUUAAGGUCUGGAUCUACUGGGUUACCUAU [g2:g23:cont:t1U] | 0.101 ± 0.014
11 | CUUAUCCUCUGGAACUACUGGGUUACGUAA | 0.197 ± 0.068
12 | CUUAAGCUCUGCAUCUACUGGGUUACCUAA | 0.0767 ± 0.016
13 | CUUAACCUCUCGAUCUACUGGGUUUCCUAA | 0.138 ± 0.035
14 | CUUAUCCUCUGGCAUCUACUGGGUUACCUAA | 2.56 ± 1.7
15 | CUUAACCUCUGCAUCUACUGGGUUACCUAA | 0.185 ± 0.036
16 | CUUAACCUCUGGAUCUACUGGGUUACCUAAA | 0.0972 ± 0.022
17 | CUUAACCUCUGGUACUACUGGGUUACCUAA | 0.256 ± 0.074
18 | CUUAACCUCUGGUUCUACUGGGUUACGUAA | 0.12 ± 0.043
19 | CUUAACCUCUGGUAGUACUGGGUUACCUAA | 0.078 ± 0.025
20 | CUUAUCCUCUGGAUCUACUGGGUUAUCUAA | 0.0884 ± 0.015
21 | CUUAAGGACUGGAUCUACUGGGUUACCUUAA | 0.0243 ± 0.014
22 | CUUAAGCUCUGGAUCUAGUGGGAUACCUAA | 0.00824 ± 0.0045
23 | CUUAUCCUCUGGAUCUACUGGGUUACCAA | 0.123 ± 0.022
24 | CUUAAGGACUGGAUCUACUGGGUUACCUAG [g2:g22:cont:t1G] | 0.0474 ± 0.017
25 | CUUAAGGUCUGGAUGUACUGGGAUACCUAA | 0.0141 ± 0.01
26 | CUUAAGGUCUGGAUCUACUGGGAAACCUAA | 0.0107 ± 0.0055
27 | CUUAAGGAGACCUACUACUGGGUUACACUAA | < 0.0001

Row | Sequence | pre-steady-state target cleavage rate
28 | CUUAUCCUCUGGAUCCUACUGGGUUACCUAA | 0.0665 ± 0.018
29 | CUUAAGGAGGGGAUCUACUGGGUUACCUAA | 0.0293 ± 0.022
30 | CUUAUCCUCUGCGAUCUACUGGGUUACCUAA | 0.0876 ± 0.015
31 | CUUAAGCUCUGGCAUCUACUGGGUUACCUAA | 0.453 ± 0.15
32 | CUUAACCUCUGGAUCUUCUGGGUAACCUAA | 0.0414 ± 0.016
33 | CUUAUCCUCUGGACCUACUGGGUUACCUAA | 0.0996 ± 0.024
34 | CUUAACCUCUGGAUCUUCUGGGUUUCCUAA | 0.243 ± 0.083
35 | CUUAAGCUGCUGGAUCUACUGGGUUACCUAA | 0.0417 ± 0.015
36 | CUUAUCCUCUCGAUCUACUGGGUUACCAAA | 0.13 ± 0.025
37 | CUUAUCCUCUGGAUCUACUGGGUUACCUUA | 0.13 ± 0.026
38 | CUUAAGCUCUCCUUCUACUGGGUUACCUAA | 0.0472 ± 0.016
39 | CUUAUCCUCUGGGUCUACUGGGUUACCUAA | 0.206 ± 0.035
40 | CUUAACCUCAGCAUCUACUGGGUUACCUAA | 0.111 ± 0.027
41 | CUUAAGGUGUGGAUCUACUGGGUUACCUUA | 0.0353 ± 0.011
42 | CUUAUCCUCUGGAUCUAGUGGGUUUCCUAA | 0.055 ± 0.016
43 | CUUAUCCUCUGGAUCUCUGGGUUACCUAA | 0.0227 ± 0.01
44 | CUUAACCUCUGGGAUCUACUGGGUUACCUAA | 0.168 ± 0.03
45 | CUUAAGCCCUGGAUCUACUGGGUUACCUAA | 0.202 ± 0.041
46 | CUUAUCCUCUGGAUCUACUGGGUUACCCUAA | 0.132 ± 0.049
47 | CUUAACCUCUGAUCUACUGGGUUACCUAA | 0.0852 ± 0.019
48 | CUUAUCCUCUGGAUCUACUGGGUAUCCUAA | 0.0336 ± 0.014
49 | CUUAAGGACUGGAUCUACUGGGUAUACCUAA | 0.0248 ± 0.016
50 | CUUAAGCCUGGAUCUACUGGGUUACCUAA | 0.104 ± 0.026
51 | CUUAUCCUCUGGAACUACUGGGUUUCCUAA | 1.1 ± 0.56
52 | CUUAAGCUCUGUAUCUACUGGGUUACCUAA | 0.0444 ± 0.0099
53 | CUUAAGCUCUGGAUCUACUGGGUUUCCUAA | 0.107 ± 0.025
54 | CUUAAGCUCUGGAUCUACUGGGUUUGCUAA | 0.144 ± 0.031

Row | Sequence | pre-steady-state target cleavage rate
55 | CUUAUCCUCUGGAUCUCCUGGGUUACCUAA | 0.459 ± 0.18
56 | CUUAUCCUCUGCAUCUACUGGGAUACCUAA | 0.0522 ± 0.025
57 | CUUACCCUCUGGAUCUACUGGGUUACCUAA | 0.11 ± 0.016
58 | CUUAACCUCUGGAUCUACUGGGUUUCCUUA | 0.225 ± 0.066
59 | CUUAACCUCUGGAUCUACUGGGAUACCUUA | 0.0634 ± 0.023
60 | CUUAAGGAGUGGAUCUUCAGGGUUACCUAA | 0.0231 ± 0.0065
61 | CUUAACCUCUGGAACUUCUGGGUUACCUAA | 0.103 ± 0.028
62 | CUUAUCCUCUGGAUCUACUGGGUUUCCAAA | 0.134 ± 0.047
63 | CUUAUCCUCUGGAACUACUGGGUAACCUAA | 0.0599 ± 0.022
64 | CUUAUCCUCUGGAUCUGCUGGGUUACCUAA | 0.0654 ± 0.015
65 | CUUAACCUCUGGAGCUACUGGGUUACCUAA | 0.226 ± 0.049
66 | CUUAAGCUCUGGAUCUUCUGGGUUUCCUAA | 0.0561 ± 0.017
67 | CUUAUCCUCUCGAUCUACUGGGAUACCUAA | 0.0565 ± 0.013
68 | CUUAAGGAGUGGAUCUACAGGGUUUCCUAA | 0.056 ± 0.012
69 | CUUAACCUCUGGAUCUAGUGGGAUACCUAA | 0.0146 ± 0.0055
70 | CUUAUCCUCUGGAGUCUACUGGGUUACCUAA | 0.175 ± 0.039
71 | CUUAACGUCUGCAUCUACUGGGUUACCUAA | 0.126 ± 0.02
72 | CUUAUCCUCUGCAUCUACUGGGUUACCUAA | 0.275 ± 0.056
73 | CUUAAGGAGUGGAUCUUCUGGGUUACCUUA | 0.014 ± 0.007
74 | CUUAUCCUCUGGUUCUACUGGGUUACGUAA | 0.634 ± 0.25
75 | CUUAACCUCUGGAUCUCCUGGGUUACCUAA | 0.213 ± 0.084
76 | CUUAUCCUCUGGAUGUACAGGGUUACCUAA | 0.135 ± 0.011
77 | CUUAACCUCUCGGAUCUACUGGGUUACCUAA | 0.0634 ± 0.017
78 | CUUAAGGACUGGAUCUACGGGGUUACCUAA | 0.0466 ± 0.013
79 | CUUAAGCUCUGGAUCAACUGGGUUUCCUAA | 0.0481 ± 0.015
